Assay outcomes (PubChem)
BLM helicase inh = blocks DNA unwinding by human BLM helicase | recombinant BLM DNA unwinding, fluorescence dequenching | actives 0.2% (n = 350,000) | P54132 | AID 2528 | Potency, µM (titrated, usually from 56.1 µM), hits mostly inhibitors; note: nearly all actives have a fitted effect of over 35% in size
RECQ1 inh = RECQ1 (human) helicase inhibition. P46063. RECQ1 DNA unwinding, red fluorescence kinetic read. Potency, µM (highest dose often 57.3 µM), most hits filed as inhibitors. actives 0.54% (n = 240,000). AID 2549; note: nearly all actives have a fitted effect of over 30% in size
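RECQ1T1 50 nM; forked duplex (20 bp + 30-nt ss tails) 200 nM, ATP 2 mM final; pH 8.0, 2 mM MgCl2, 2.5 ug/ml poly(dI-dC); 15 min compound preincubation; discontinuous kinetic read over 2 h at RT.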
JMJD2E inh = blocks human JMJD2E demethylase activity. B2RXH2. JMJD2E catalytic domain, FDH-coupled NADH fluorescence (FDH is formaldehyde dehydrogenase). Potency, µM (top dose mostly 57.1 µM), hits mostly inhibitors. actives 1.6% (n = 230,000); active = well fitted inhibition curve with a large enough effect, not every such curve was filed as active; inconclusive = small, poorly fitted or top-dose-only effect, or another doubt; inactive = no such curve, though single readings can be large or run the other way; note: nearly all actives have a fitted effect of over 50% in size
APEX1 inh = blocks human APE1 abasic DNA cleavage; recombinant APE1, TAMRA/BHQ-2 abasic DNA cleavage fluorescence; AID 2517; actives 0.35% (n = 350,000); Potency, µM (doses to about 65.8 µM), most hits filed as inhibitors; P27695; note: nearly all actives have a fitted effect of over 55% in size
Target sequence (P27695 whole entry, looked up): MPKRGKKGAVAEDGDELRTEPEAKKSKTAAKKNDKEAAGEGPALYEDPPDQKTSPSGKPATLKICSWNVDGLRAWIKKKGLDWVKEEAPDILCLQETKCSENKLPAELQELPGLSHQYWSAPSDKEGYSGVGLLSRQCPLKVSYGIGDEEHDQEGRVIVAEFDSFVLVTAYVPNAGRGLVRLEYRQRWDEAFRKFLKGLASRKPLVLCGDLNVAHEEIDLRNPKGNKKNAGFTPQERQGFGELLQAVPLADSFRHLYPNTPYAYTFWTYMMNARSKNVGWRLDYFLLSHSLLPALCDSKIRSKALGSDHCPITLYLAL
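Activity was derived from the fluorescence gain between first and third kinetic reads (60 s intervals, ex 525/em 598 nm) after 50 nM THF-abasic TAMRA/BHQ-2 duplex was added to 0.75 nM APE1 preincubated 15 min with compound.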
L3MBTL1 block = L3MBTL1 (human) inhibition | Q9Y468 | AlphaScreen L3MBTL1–H3K9me1 peptide binding | actives 0.66% (n = 230,000) | Potency, µM (highest dose often 57.1 µM), actives largely listed as inhibitors; note: nearly all actives have a fitted effect of over 60% in size
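First, the protein-peptide complex forms for 30 min at room temperature (L3MBTL1 50 nM, biotinylated H3K9me1 peptide 75 nM). Next, compounds are pin-transferred and incubated 30 min. Finally, AlphaScreen beads are added and read after 30 min.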
TDP1 block = TDP1 (human) enzyme inhibition; actives 0.28% (n = 350,000); recombinant TDP1, AlphaScreen DNA substrate cleavage; Potency, µM (highest dose often 130 µM), usual class: inhibitors; note: nearly all actives have a fitted effect of over 40% in size
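Here, a 5' biotin and 3' phosphotyrosine-FITC DNA oligonucleotide reports Tdp1 activity: intact substrate bridges AlphaScreen beads, while cleavage leaves a 3' phosphate and drops signal. All incubations at room temperature.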
Of the large screens only hits and unclear results are named; the others gave an inactive call. Only a selection was taken, and hits are over-represented in it overall. Unless noted, calls come from the whole dose curve; as a rule, active = well fitted curve in the direction sought with a large enough effect; inconclusive = small, poorly fitted or top-dose-only effect, or another doubt; inactive = no such curve, though single readings can be large; an effect the other way counts as inactive or inconclusive.

CN1CCN(C2CCN(Cc3ccc(O)c4ncccc34)CC2)CC1	L3MBTL1 block 14.1µM (no result: BLM helicase inh, RECQ1 inh, JMJD2E inh)
COc1ccc2ccc3c(c2c1)N=CC1(O3)N(C)c2ccccc2C1(C)C (centres undefined)	RECQ1 inh inconclusive, JMJD2E inh 14µM, L3MBTL1 block 32µM
CN(C)C1C(=O)C(C(N)=O)C(=O)C2(O)C(=O)C3C(=O)c4c(O)ccc(Cl)c4C(O)C3CC12 (centres undefined)	APEX1 inh inconclusive (no result: JMJD2E inh, L3MBTL1 block, TDP1 block)
NC(=O)COC(=O)c1ccc(Cl)c(S(=O)(=O)N2CCCCCC2)c1	none (no result: L3MBTL1 block)
O=S(=O)(c1ccc(Cl)cc1)N1CCN(Cc2ccc(O)c3ncccc23)CC1	JMJD2E inh 25.1µM, L3MBTL1 block inconclusive
Cc1ccccc1-c1nc(Nc2ccncc2)c2ccccc2n1	none (no result: JMJD2E inh, L3MBTL1 block, TDP1 block)
COc1ccc(OC2=NS(=O)(=O)c3ccccc32)cc1	none (no result: BLM helicase inh, RECQ1 inh, JMJD2E inh, APEX1 inh, L3MBTL1 block)
COC(=O)C1=C(C(=O)OC)[C@@H]2N(C)c3ccc(OC)cc3[C@@]23C[C@@H](C(=O)OC)N(C(C)=O)C3=N1	none (no result: L3MBTL1 block)
CC(=O)OCOC(=O)CN(CC(=O)OCOC(C)=O)c1ccccc1OCCOc1ccccc1N(CC(=O)OCOC(C)=O)CC(=O)OCOC(C)=O	none (no result: BLM helicase inh, JMJD2E inh, L3MBTL1 block, TDP1 block)
C=CCNc1oc(-c2ccc(F)cc2)nc1C#N	none (no result: BLM helicase inh, RECQ1 inh, JMJD2E inh, L3MBTL1 block, TDP1 block)
O=C(COC(=O)c1ccc([N+](=O)[O-])s1)NC(=O)NCc1ccccc1	APEX1 inh inconclusive, L3MBTL1 block 11µM
COc1cnc(-c2ccccn2)nc1Sc1ccccc1	L3MBTL1 block inconclusive
COc1cc(/C=C/C(=O)O)ccc1O	JMJD2E inh inconclusive (no result: L3MBTL1 block)
COc1ccc2c(Cl)c(-c3nnc(SCC(=O)c4ccccc4)n3C)sc2c1	TDP1 block 89.1µM (no result: L3MBTL1 block)
O=C(O)CC12CC3CC(C1)CC(n1ncc(NCc4ccc5c(c4)OCO5)c(Cl)c1=O)(C3)C2	RECQ1 inh 40µM (no result: L3MBTL1 block)
O=C(COc1cccc2cccnc12)N/N=C/c1ccccc1O	JMJD2E inh 7.94µM, TDP1 block inconclusive
Cc1cccc(C(=O)NCC(=O)OC(C(=O)Nc2cc(C(F)(F)F)ccc2Cl)c2ccccc2)c1 (centres undefined)	none (no result: BLM helicase inh, RECQ1 inh, JMJD2E inh, APEX1 inh, L3MBTL1 block)
O=C(O)CC12CC3CC(C1)CC(n1ncc(NCc4ccccc4Cl)c(Cl)c1=O)(C3)C2	none (no result: TDP1 block)
Fc1ccc(C2NCCn3cccc32)cc1 (centres undefined)	JMJD2E inh 20µM
CNS(=O)(=O)c1cccc(C(=O)NCC2(N3CCCCC3)CCCCC2)c1	TDP1 block 50µM (no result: RECQ1 inh, JMJD2E inh, L3MBTL1 block)
Cn1c(=O)c2c(SCC(=O)N3CCN(c4ccccc4)CC3)nc(C3CC3)nc2n(C)c1=O	RECQ1 inh 18µM (no result: TDP1 block)
CCc1ccc(NC(=O)CS(=O)CC(=O)Nc2ccc(N3CCOCC3)cc2)cc1 (centres undefined)	APEX1 inh inconclusive, TDP1 block 50µM (no result: RECQ1 inh, JMJD2E inh, L3MBTL1 block)
O=S(=O)(Nc1cccc2cccnc12)c1ccc(Br)s1	none (no result: JMJD2E inh, L3MBTL1 block)
O=C(CCN1C(=O)S/C(=C\c2ccc(Cl)cc2)C1=O)Nc1ccc(C(=O)O)cc1	APEX1 inh inconclusive, TDP1 block 28.2µM (no result: RECQ1 inh, JMJD2E inh, L3MBTL1 block)
Cc1cccc2cc(C(c3nnnn3C(C)(C)C)N(Cc3ccco3)CC3CCCO3)c(=O)[nH]c12 (centres undefined)	APEX1 inh 28.2µM, L3MBTL1 block inconclusive (no result: TDP1 block)
Cc1cccc(-c2nn(C(=S)Nc3ccccc3)cc2-c2ccnc3ccccc23)n1	none (no result: JMJD2E inh, L3MBTL1 block)
Cc1cc(=O)n2[nH]c(-c3ccc(F)cc3)cc2n1	JMJD2E inh inconclusive
O=C(NNC(=O)c1cc(O)c(O)c(O)c1)NC1CCCCC1	JMJD2E inh 7.1µM
CC1CCN(S(=O)(=O)c2ccc3c(c2)CCC(=O)N3CC(=O)Nc2cccc(C#N)c2)CC1	APEX1 inh 4.7µM, L3MBTL1 block inconclusive, TDP1 block inconclusive (no result: RECQ1 inh, JMJD2E inh)
CCn1cc(C(=O)O)c(=O)c2cc(F)c(N3CCN(C(=S)NC(=O)c4ccc(OC)cc4)CC3)cc21	TDP1 block 79µM (no result: RECQ1 inh, JMJD2E inh, L3MBTL1 block)
